Screening data: PubChem, National Center for Advancing Translational Sciences (NCATS)
In the library only some 3% were active in any assay of this set; here they are far more common.
DRD3 antagonist: antagonists of human D3 dopamine receptor. P35462. D3R cells, DiscoveRx beta-arrestin luminescence, antagonist mode; hits give low values. max response, negative = inhibition, %. hit rate 2.5% among 360,000. AID 652054; in the data active = max response below about -50%; inconclusive = no clear call, values can overlap the other calls
Target sequence (P35462 whole entry, looked up): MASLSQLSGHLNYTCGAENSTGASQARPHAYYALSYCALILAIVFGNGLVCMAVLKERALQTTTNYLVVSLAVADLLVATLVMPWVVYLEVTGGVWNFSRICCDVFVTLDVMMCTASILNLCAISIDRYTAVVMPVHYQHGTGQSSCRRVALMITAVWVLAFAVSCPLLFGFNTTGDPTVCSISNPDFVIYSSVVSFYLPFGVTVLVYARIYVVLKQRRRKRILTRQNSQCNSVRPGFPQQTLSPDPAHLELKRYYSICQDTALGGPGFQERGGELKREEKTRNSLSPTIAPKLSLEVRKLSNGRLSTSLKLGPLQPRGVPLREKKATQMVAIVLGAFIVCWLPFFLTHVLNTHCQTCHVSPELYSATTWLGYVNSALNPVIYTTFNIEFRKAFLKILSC
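Cells expressing the human receptor were seeded at 1500 cells/well, incubated overnight at 37 degrees C in 5% CO2, then exposed to library compounds with dopamine controls for 90 minutes at 37 degrees C before luminescent detection.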
D3 ag: activates the human D3 dopamine receptor. P35462. D3R DiscoveRx beta-arrestin cells, luminescence, 90 min. max activation, %. hit rate 0.58% among 410,000. AID 652048; in the data active = max activation above about 30%
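Agonist mode: compounds and dopamine controls were applied to plated cells for 90 min at 37 degrees C after an overnight attachment at 1500 cells/well. Luminescent read-out followed 30 - 60 minutes at room temperature with DiscoveRx detection reagent.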
Nrf2 ARE act: activates Nrf2 signaling | AREc32 ARE-luciferase reporter (MCF7-derived line), luminescence, 24 h | hit rate 0.31% among 410,000 | Potency, µM (titrated, usually from 46.1 µM), most hits filed as activators; also: nearly all actives have a fitted effect of over 65% in size
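AREc32 cells carrying an ARE-driven firefly luciferase, 1000 cells/well in OPTI-MEM with 5% FBS, dosed after overnight attachment and incubated 24 hr at 37 deg C. Steady-Glo luminescence read after 30 min at RT.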
Glioma ERSR ind: induces the endoplasmic reticulum stress response in human glioma cells | AID 602332 | Potency, µM, actives largely listed as activators | hit rate 0.02% among 420,000 | U87-MG GRP78 promoter luciferase reporter, 16 h; also: series mostly up to about 76 µM; nearly all actives have a fitted effect of over 35% in size
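Stably transfected U87-MG glioma cells carrying a GRP78-based luciferase sensor; 16 h compound incubation. Luminescence end-point read 10 min after Bright-Glo addition at room temperature.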
A number is an active result; i = inactive; ? = inconclusive; nt = not tested or not shown; ! = not active in a repeat; [ ] = another dose, or the depositor's remark. Unless noted, calls follow the shape of the dose curve; as a rule, active = well fitted curve in the direction sought with a large enough effect; inconclusive = small, poorly fitted or top-dose-only effect, or another doubt; inactive = no such curve, though single readings can be large; an effect the other way counts as inactive or inconclusive.

SMILES	DRD3 antagonist	D3 ag	Nrf2 ARE act	Glioma ERSR ind
Cc1ccc(CCNC(=O)CN(c2ccc(C(C)C)cc2)S(=O)(=O)c2c(C)nn(C)c2C)cc1	nt	i	i	i
OCCNc1nc(Nc2ccc(Br)cc2)nc2ccccc12	i	i	i	?
O=C(NCC1CCN(Cc2cccc(Cl)c2)CC1)Nc1ccccc1Cl	?	i	i	i
C[N+]1(CC(=O)c2ccc3c(c2)CCCC3)CCOCC1	nt	nt	nt	i
CC(=O)Nc1nc(NC(=O)/C=C/c2ccccc2)n(-c2ccccc2)n1	-72	i	i	i
CC1CCN(CCCCOc2cccc(C(C)C)c2)CC1	-108	i	i	i
CC(=O)N(O)C/C=C/c1cccc(Oc2ccccc2)c1	nt	nt	nt	i
COc1cc(CN2CCc3c([nH]c4ccccc34)C2)cc(OC)c1	-68	i	i	i
COc1ccc(CN2CCN(c3ccccn3)CC2)cc1OCc1ccccc1	-69.3	i	i	i
C(=C\c1ccccc1)/CN1CCN(C(c2cccc3ccccc23)c2nnnn2Cc2ccccc2)CC1 (configuration not stated)	?	i	i	i
Cn1cnnc1Sc1ccc(CN2CCOc3ccc(C4=Cc5ccccc5CC4)cc3C2)o1	nt	nt	nt	i
Cc1ccc(S(=O)(=O)Nc2nnc(C(C)(C)C)s2)cc1	i	i	i	i
COc1cc2oc3cc(C#Cc4ccc(N)cc4)ccc3c(=O)c2cc1OC	i	57.1	i	i
Cc1noc(/C=C/Nc2ccc(F)cc2F)c1[N+](=O)[O-]	i	i	2.8µM	i
COC(=O)C1CCN(Cc2ccc3c(c2)CN(C(=O)C(C)N2CCOCC2)CCO3)CC1 (configuration not stated)	nt	nt	nt	i
COc1ccc(-n2nnnc2C(c2cc3ccccc3o2)N2CCN(C/C=C/c3ccccc3)CC2)cc1 (configuration not stated)	-98	i	i	i
CC(=O)O[C@H]1[C@@H](O)[C@H](O)[C@H](Oc2c(O)c(C)c3c4c2[C@@H](C)CC[C@@H]4[C@@H](C)C[C@H]3C=C(C)C)O[C@H]1C	i	30	i	i
CCC1(C2CCN(C(=O)c3cc(F)ccc3F)CC2)NC(=O)N(CCc2scnc2C)C1=O (configuration not stated)	nt	nt	nt	i
Fc1ccccc1C1c2cccn2CCN1C(=S)Nc1ccc(Br)cc1 (configuration not stated)	-64.3	i	i	i
NC(C(=O)O)[C@H](O)C(=O)O (some centres not stated)	nt	nt	nt	i
Brc1cccc(OCCOCCn2ccnc2)c1	i	i	i	i
Cc1[nH]n(-c2ccccc2)c(=O)c1C1(C(F)(F)F)C(=O)N(c2ccc(F)cc2)C2=C1C(=O)CC(C)(C)C2 (configuration not stated)	-70.6	i	i	i
O=C(O)CCC(=O)Nc1sc2c(c1C(=O)Nc1ccccc1)CCCCC2	i	i	14µM!	i
O=[N+]([O-])c1ccc(OCCCCN2CCCCC2)cc1	-57.7	i	i	i
COc1cc(CN2CCCC(c3nc(-c4ccncc4)ncc3-c3ccccc3)C2)ccc1O (configuration not stated)	nt	nt	nt	i
SMILES	DRD3 antagonist	D3 ag	Nrf2 ARE act	Glioma ERSR ind
COCCCNCCOc1cc(C(C)C)ccc1C	-66	i	i	i
COC1=C(N)C(=O)c2nc(-c3nc(C(=O)O)c(C)c(-c4ccc(OC)c(OC)c4O)c3N)ccc2C1=O	-118	i	i	i
c1ccc(-c2ccc(OCCN3CCCC3)cc2)cc1	nt	nt	nt	i
Cc1cnc(-n2ncc(C(=O)N(C)C3CCOC3)c2-c2cccs2)nc1-c1ccc(F)cc1 (configuration not stated)	nt	nt	nt	i
NS(=O)(=O)c1ccc(CCNC/C=C/c2ccccc2)cc1	-71	i	i	i
COc1ccc(NC(=O)C(C)n2nc(C)c3c(C)n(-c4ccccc4)nc3c2=O)cc1Cl (configuration not stated)	nt	i	i	i
Cc1nc(C)c(C(=O)Nc2ccccc2)s1	i	i	i	i
Oc1ccc(CCNc2c3ccccc3nc3ccccc23)cc1O	i	124	i	?
Cc1ccc(C)c(C(=O)N2CCC(C3(c4ccccn4)NC(=O)N(CC4CCCO4)C3=O)CC2)c1 (configuration not stated)	nt	nt	nt	i
CN(C)c1ccc(/C=C/c2ccnc3cc(Cl)cc(Cl)c23)cc1	nt	nt	nt	i
Cc1ccccc1OCCOCCN1CCCCCC1	?	i	i	i
CN1CCN(CCC(=O)N/N=C/c2cc([N+](=O)[O-])ccc2O)CC1	-79	i	i	i
COc1ccc(C(=O)NC2CCCN(Cc3ccc(Cl)cc3)C2)c(OC)c1 (configuration not stated)	?	i	i	i
